Data published in PubChem BioAssay.
Calls of active or inactive are those of the source. Unless noted, no rule for the calls is given here.

How the values were obtained:
[1] = system: Wnt5a (protein binding on small-molecule microarray); assay: Wnt5a binders on small-molecule microarray, primary screen, biophysical, 635/667 nm fluorescence (AID 1142); conditions: 635 nm fluorescence, higher = more signal;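 also: fluorescence read at 667 nm with signal to noise per printed feature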
[2] = cell viability in Huh7 cells, primary screen, cytotoxicity control for HCV replication inhibitor project, CellTiter-Glo luminescence, basal, 48 h (AID 1143); conditions: Huh7 HCV replicon, higher = more signal, called active from +8 up or from −8 down;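 also: Huh7 hepatoma cells carrying a hepatitis C replication reporter with no stimulus; test concentration not given here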
[3] = P. aeruginosa biofilm formation inhibitors, primary screen, PAO1 strain, BacTiter-Glo luminescence, LB-PBS (AID 1144); conditions: 12 h, higher = more signal
[4] = CREB reporter modulators without forskolin, primary screen, cell-based, PC12, CRE-LacZ reporter, unstimulated (AID 1145); conditions: no forskolin, luminescence, 4.5 h, higher = more signal, called active from +8 up or from −8 down
[5] = CREB reporter modulators under forskolin, primary screen, cell-based, PC12, CRE-LacZ reporter, forskolin-stimulated (AID 1146); conditions: luminescence, 4.5 h, higher = more signal, called active from +8 up or from −8 down;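 also: PC12 cells with 6xCRE LacZ reporter stimulated by forskolin 10 µM; beta-galactosidase reporter signal reflecting CREB driven transcription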
[6] = molecular target: Streptavidin (Streptomyces avidinii) (UniProt P22629); assay: streptavidin binders on small-molecule microarray, primary screen, artefact control for SMM compound annotation, biophysical, 635/667 nm fluorescence (AID 1147); conditions: streptavidin binding, higher = more signal;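 also: signal reflects streptavidin binding to arrayed compounds as a control protein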
[7] = small-molecule binders of probe aInhba, primary screen, biochemical, small-molecule microarray, 635/667 nm fluorescence (AID 1148); conditions: higher = more signal;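 also: score merges 667nm spot fluorescence with signal-to-noise for antibody binding to printed compounds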
[8] = molecular target: Torsin-1A (Homo sapiens) (UniProt O14656); assay: torsin A binders from cell lysate, primary screen, small-molecule microarray, wild-type, 635/667 nm (AID 1149); conditions: COS7 hTOR1A-WT lysate, 635 nm fluorescence, higher = more signal
[9] = molecular target: Torsin-1A (Homo sapiens) (UniProt O14656); assay: small-molecule binders of mutant TOR1A in lysate, primary screen, cell lysate, small-molecule microarray, COS7 lysate, 635/667 nm fluorescence (AID 1150); conditions: COS7 hTOR1A mutant lysate, 635 nm fluorescence, higher = more signal;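 also: score pools 667 nm emission and signal to noise measuring lysate protein binding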
[10] = system: Sonic hedgehog protein (Shh); assay: small-molecule binders of Shh protein, primary screen, biochemical, small-molecule microarray, 635/667 nm fluorescence (AID 1151); conditions: small-molecule microarray binding, 635 nm fluorescence; higher = more signal;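 also: Shh protein binding to compounds spotted on small-molecule microarray slides; score combines spot fluorescence intensity with signal-to-noise across triplicate slides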
[11] = E. coli DRC41 culture turbidity changes, primary screen, E. coli filamentation inducer project, strain DRC41, OD650, 48 h (AID 1152);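 also: E. coli MC1000 strain DRC41 lacking acrAB efflux pump and sulA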; conditions: E. coli DRC41 (acrAB sulA), higher = more signal, called active from +8 up or from −8 down
[12] = small-molecule binders of probe aLefty1, primary screen, biochemical, small-molecule microarray, 635/667 nm fluorescence (AID 1153); conditions: higher = more signal;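 also: score merges spot fluorescence with signal-to-noise ratio from the scanned slide images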
[13] = PSAC antagonists in infected red cells, primary screen, cell-based, P. falciparum Indochina, OD700, 1 h (AID 1154); conditions: P. falciparum Indochina infected RBC osmotic lysis, higher = more signal, called active from +8 up or from −8 down
[14] = PSAC antagonists in infected red cells, primary screen, cell-based, P. falciparum Indochina, OD700, 2 h (AID 1155);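 also: lysis reports solute entry through the parasite surface anion channel PSAC; channel blockers reduce lysis of infected cells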; conditions: P. falciparum Indochina infected erythrocytes, osmotic lysis OD700; higher = more signal, called active from +8 up or from −8 down
[15] = osmotic lysis modulators in infected erythrocytes, primary screen, PSAC antagonist project, cell-based, P. falciparum Indochina, OD700, 3 h (AID 1156); conditions: higher = more signal, called active from +8 up or from −8 down
[16] = PSAC antagonists in infected red cells, primary screen, cell-based, P. falciparum Indochina, OD700, 18 h (AID 1157); conditions: P. falciparum Indochina infected erythrocytes, osmotic lysis OD700, 18 h; higher = more signal, called active from +8 up or from −8 down
[17] = modulators of S6 phosphorylation in cells, primary screen, cell-based, A549, cytoblot, luminescence, serum-stimulated (AID 1158); conditions: A549 phospho-S6 cytoblot, 5 h, higher = more signal;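 also: serum-stimulated A549 lung adenocarcinoma cells; signal is phosphorylated S6 detected by cytoblot immunostaining with HRP secondary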
[18] = molecular target: NADPH oxidase 2 (Homo sapiens) (UniProt P04839); assay: NOX2-dependent H2O2 signal modulators, primary screen, NOX inhibitor project, cell-based, HEK293-NOX2, PMA-stimulated, Amplex Red fluorescence (AID 1159); conditions: 45 min, higher = more signal, called active from +8 up or from −8 down; also: test concentration not given here
[19] = molecular target: NADPH oxidase 4 (Homo sapiens) (UniProt Q9NPH5); assay: NOX4-dependent H2O2 signal modulators, primary screen, NOX inhibitor project, cell-based, HEK293-NOX4, tetracycline-induced, Amplex Red fluorescence (AID 1160); conditions: 45 min, higher = more signal, called active from +8 up or from −8 down
[20] = molecular target: NADPH oxidase 5 (Homo sapiens) (UniProt Q96PH1); assay: NOX5-dependent H2O2 signal modulators, primary screen, NOX inhibitor project, cell-based, HEK293-NOX5, Amplex Red fluorescence (AID 1161); conditions: HEK293-NOX5, ionomycin, 45 min, higher = more signal
Sequence of NADPH oxidase 5 (Homo sapiens) (Q96PH1 whole entry, looked up): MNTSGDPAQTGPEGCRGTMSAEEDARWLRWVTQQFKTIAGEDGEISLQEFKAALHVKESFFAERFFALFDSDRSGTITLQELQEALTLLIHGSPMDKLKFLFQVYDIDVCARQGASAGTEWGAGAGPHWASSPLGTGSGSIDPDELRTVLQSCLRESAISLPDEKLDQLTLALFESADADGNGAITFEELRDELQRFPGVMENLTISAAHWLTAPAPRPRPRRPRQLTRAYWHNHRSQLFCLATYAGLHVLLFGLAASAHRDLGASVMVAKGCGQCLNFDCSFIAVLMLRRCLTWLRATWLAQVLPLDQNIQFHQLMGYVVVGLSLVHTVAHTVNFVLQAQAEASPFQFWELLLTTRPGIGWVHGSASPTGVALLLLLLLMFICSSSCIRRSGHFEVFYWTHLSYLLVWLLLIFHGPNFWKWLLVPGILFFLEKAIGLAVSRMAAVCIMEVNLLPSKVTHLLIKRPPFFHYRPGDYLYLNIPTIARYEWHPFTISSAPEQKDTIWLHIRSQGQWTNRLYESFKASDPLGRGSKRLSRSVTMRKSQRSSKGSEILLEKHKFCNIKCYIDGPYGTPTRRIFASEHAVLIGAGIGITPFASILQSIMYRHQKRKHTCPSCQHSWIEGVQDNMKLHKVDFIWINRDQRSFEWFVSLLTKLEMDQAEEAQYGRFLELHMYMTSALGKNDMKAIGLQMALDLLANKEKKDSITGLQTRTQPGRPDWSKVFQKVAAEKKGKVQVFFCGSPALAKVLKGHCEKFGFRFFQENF

Sequence of Streptavidin (Streptomyces avidinii) (P22629 whole entry, looked up): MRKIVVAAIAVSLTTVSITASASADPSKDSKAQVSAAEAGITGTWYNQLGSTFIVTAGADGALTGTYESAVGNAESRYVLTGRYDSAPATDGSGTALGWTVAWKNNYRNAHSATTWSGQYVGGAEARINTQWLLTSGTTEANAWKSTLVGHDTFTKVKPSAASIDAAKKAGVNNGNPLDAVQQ
Sequence of NADPH oxidase 4 (Homo sapiens) (Q9NPH5 whole entry, looked up): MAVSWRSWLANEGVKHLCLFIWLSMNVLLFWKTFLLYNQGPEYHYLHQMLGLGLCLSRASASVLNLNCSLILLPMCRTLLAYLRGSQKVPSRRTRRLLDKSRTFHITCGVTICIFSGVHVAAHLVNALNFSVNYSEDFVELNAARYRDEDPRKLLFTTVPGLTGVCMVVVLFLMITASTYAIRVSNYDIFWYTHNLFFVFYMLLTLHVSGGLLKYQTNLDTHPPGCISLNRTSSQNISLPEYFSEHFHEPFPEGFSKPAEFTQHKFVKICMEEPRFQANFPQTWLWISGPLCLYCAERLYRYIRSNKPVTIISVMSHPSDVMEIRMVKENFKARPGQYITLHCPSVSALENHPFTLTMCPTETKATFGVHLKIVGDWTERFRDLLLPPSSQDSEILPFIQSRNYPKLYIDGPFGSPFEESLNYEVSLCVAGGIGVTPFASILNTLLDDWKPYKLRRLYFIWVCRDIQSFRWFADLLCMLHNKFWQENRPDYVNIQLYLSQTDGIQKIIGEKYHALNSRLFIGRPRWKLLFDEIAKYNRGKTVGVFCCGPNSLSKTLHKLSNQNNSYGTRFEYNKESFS
Sequence of Torsin-1A (Homo sapiens) (O14656 whole entry, looked up): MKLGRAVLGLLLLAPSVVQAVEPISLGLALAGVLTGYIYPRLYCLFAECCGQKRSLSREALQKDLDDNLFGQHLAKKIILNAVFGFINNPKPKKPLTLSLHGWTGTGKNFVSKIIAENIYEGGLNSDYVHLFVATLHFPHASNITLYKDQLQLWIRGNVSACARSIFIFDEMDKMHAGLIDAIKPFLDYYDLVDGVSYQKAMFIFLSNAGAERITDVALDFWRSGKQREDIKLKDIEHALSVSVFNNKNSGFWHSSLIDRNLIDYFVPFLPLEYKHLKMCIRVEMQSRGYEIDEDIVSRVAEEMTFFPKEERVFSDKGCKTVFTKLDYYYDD
Sequence of NADPH oxidase 2 (Homo sapiens) (P04839 whole entry, looked up): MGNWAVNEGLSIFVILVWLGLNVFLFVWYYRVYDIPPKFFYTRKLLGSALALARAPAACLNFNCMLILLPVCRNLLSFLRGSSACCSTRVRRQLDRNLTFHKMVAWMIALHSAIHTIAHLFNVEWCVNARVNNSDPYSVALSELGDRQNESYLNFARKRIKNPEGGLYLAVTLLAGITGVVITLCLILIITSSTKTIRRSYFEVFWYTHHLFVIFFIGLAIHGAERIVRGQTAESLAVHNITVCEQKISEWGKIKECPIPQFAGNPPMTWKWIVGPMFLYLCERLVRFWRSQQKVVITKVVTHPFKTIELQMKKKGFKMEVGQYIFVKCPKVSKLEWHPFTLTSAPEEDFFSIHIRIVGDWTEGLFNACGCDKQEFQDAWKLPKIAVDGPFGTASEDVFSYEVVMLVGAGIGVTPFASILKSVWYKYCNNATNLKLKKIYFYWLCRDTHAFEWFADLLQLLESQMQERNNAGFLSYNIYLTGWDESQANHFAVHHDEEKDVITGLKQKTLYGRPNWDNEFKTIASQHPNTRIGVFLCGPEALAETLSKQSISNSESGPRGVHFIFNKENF

Structure (SMILES): COCCOC(=O)N1C(=O)[C@@]2(c3cc(C#CC4(O)CCCCCC4)ccc31)[C@H](c1ccc(OCCO)cc1)N1[C@H](c3ccccc3)[C@H](c3ccccc3)OC(=O)[C@H]1[C@@H]2C(=O)Nc1nc2ccccc2s1
- composite z-score [1]: 0.544
- z-score [2]: -1.39 (inactive)
- z-score [3]: 0.3 (inactive)
- z-score [4]: -0.337 (inactive)
- z-score [5]: 0.138 (inactive)
- composite z-score [6]: 0.945
- composite z-score [7]: 0.134
- composite z-score [8]: 0.494
- composite z-score [9]: 0.734
- composite z-score [10]: 1.84
- z-score [11]: -0.595 (inactive)
- composite z-score [12]: 0.718
- z-score [13]: 2.53 (inactive)
- z-score [14]: 2.08 (inactive)
- z-score [15]: 0.834 (inactive)
- z-score [16]: 1.53 (inactive)
- z-score [17]: -0.652
- z-score [18]: 0.549 (inactive)
- z-score [19]: 0.131 (inactive)
- z-score [20]: 1.94

Structure (SMILES): C=C(COC)C(=O)CC[C@@H](OC(=O)c1cccnc1)c1ccccc1OCCO
- composite z-score [1]: 0.125
- z-score [2]: -3.79 (inactive)
- z-score [3]: 0.291 (inactive)
- z-score [4]: 19.7 (active)
- z-score [5]: 16.4 (active)
- composite z-score [6]: -0.126
- composite z-score [7]: 0.0355
- composite z-score [8]: 0.882
- composite z-score [9]: 1.14
- composite z-score [10]: 0.786
- z-score [11]: 0.0001 (inactive)
- composite z-score [12]: -0.106
- z-score [13]: 21.2 (active)
- z-score [14]: 2.88 (inactive)
- z-score [15]: 0.793 (inactive)
- z-score [16]: 0.65 (inactive)
- z-score [17]: -0.347
- z-score [18]: -2.12 (inactive)
- z-score [19]: -0.369 (inactive)
- z-score [20]: -1.4

Structure (SMILES): CC=CC(O)C1C=CC2C(=O)NC(=O)C2N1Nc1ccccn1 (stereo not given)
- composite z-score [1]: -0.11
- z-score [2]: 1.11 (inactive)
- z-score [3]: -0.587 (inactive)
- z-score [4]: -0.329 (inactive)
- z-score [5]: 0.701 (inactive)
- composite z-score [6]: 0.149
- composite z-score [7]: -0.0645
- composite z-score [8]: 0.599
- composite z-score [9]: -0.164
- composite z-score [10]: 0.77
- z-score [11]: -0.576 (inactive)
- composite z-score [12]: -0.0061
- z-score [13]: -0.335 (inactive)
- z-score [14]: -0.0554 (inactive)
- z-score [15]: 0.0091 (inactive)
- z-score [16]: 0.998 (inactive)
- z-score [17]: -0.966
- z-score [18]: -1.39 (inactive)
- z-score [19]: -1.87 (inactive)
- z-score [20]: -1.74

Structure (SMILES): COC(=O)C1=CC(CCCO)=CC(C)N(Cc2cccc(OC(F)(F)F)c2)C=C1C(=O)OC (stereo not given)
- composite z-score [1]: 0.145
- z-score [2]: -1.07 (inactive)
- z-score [3]: -0.117 (inactive)
- z-score [4]: -0.168 (inactive)
- z-score [5]: 0.308 (inactive)
- composite z-score [6]: 0.747
- composite z-score [7]: -0.001
- composite z-score [8]: -0.148
- composite z-score [9]: 0.47
- composite z-score [10]: -0.681
- z-score [11]: -0.0692 (inactive)
- composite z-score [12]: 0.248
- z-score [13]: 2.3 (inactive)
- z-score [14]: 0.192 (inactive)
- z-score [15]: 0.983 (inactive)
- z-score [16]: 0.5 (inactive)
- z-score [17]: -0.334
- z-score [18]: 0.159 (inactive)
- z-score [19]: -0.317 (inactive)
- z-score [20]: 0.859

Structure (SMILES): CCc1cccc(NC(=O)O[C@H]2[C@H](OC(=O)Nc3ccccc3)[C@H](OC(=O)Nc3ccccc3)[C@@H](OC)O[C@@H]2CO)c1
- composite z-score [1]: 0.428
- z-score [2]: -6.02 (inactive)
- z-score [3]: -0.0223 (inactive)
- z-score [4]: 1.03 (inactive)
- z-score [5]: -1.2 (inactive)
- composite z-score [6]: 1.03
- composite z-score [7]: 0.212
- composite z-score [8]: -0.417
- composite z-score [9]: 0.778
- composite z-score [10]: 0.0653
- z-score [11]: -1.42 (inactive)
- composite z-score [12]: 0.253
- z-score [13]: 10.1 (active)
- z-score [14]: 3.34 (inactive)
- z-score [15]: -1.53 (inactive)
- z-score [16]: 1.92 (inactive)
- z-score [17]: 0.213
- z-score [18]: -1.12 (inactive)
- z-score [19]: -0.593 (inactive)
- z-score [20]: -1.3

Structure (SMILES): Cc1ccc(F)cc1S(=O)(=O)N[C@@H]1CCN(Cc2cccc3[nH]ccc23)C1
- composite z-score [1]: 0.148
- z-score [2]: -2.35 (inactive)
- z-score [3]: -0.0885 (inactive)
- z-score [4]: 1.13 (inactive)
- z-score [5]: -0.714 (inactive)
- composite z-score [6]: -0.0164
- composite z-score [7]: 0.143
- composite z-score [8]: 0.495
- composite z-score [9]: 0.913
- composite z-score [10]: 0.969
- z-score [11]: -1.41 (inactive)
- composite z-score [12]: -0.007
- z-score [13]: 1.27 (inactive)
- z-score [14]: 0.137 (inactive)
- z-score [15]: 0.0401 (inactive)
- z-score [16]: 0.451 (inactive)
- z-score [17]: -0.453
- z-score [18]: 0.116 (inactive)
- z-score [19]: -0.746 (inactive)
- z-score [20]: -0.541

Structure (SMILES): CC(C)CNC(=O)[C@@H]1c2ccccc2C(=O)N(C2CCCCC2)[C@H]1c1ccc(CO)cc1
- composite z-score [1]: -0.141
- z-score [2]: -2.94 (inactive)
- z-score [3]: -0.466 (inactive)
- z-score [4]: -0.179 (inactive)
- z-score [5]: -1.55 (inactive)
- composite z-score [6]: -0.285
- composite z-score [7]: -0.101
- composite z-score [8]: 0.146
- composite z-score [9]: -0.0175
- composite z-score [10]: -0.242
- z-score [11]: 3.5 (inactive)
- composite z-score [12]: 0.259
- z-score [13]: 1.36 (inactive)
- z-score [14]: 0.387 (inactive)
- z-score [15]: 0.472 (inactive)
- z-score [16]: -0.288 (inactive)
- z-score [17]: 1.24
- z-score [18]: -0.318 (inactive)
- z-score [19]: 1.42 (inactive)
- z-score [20]: 0.297

Structure (SMILES): COc1ccc(CCNC(=O)[C@@]2(Cc3ccccc3I)c3ccccc3C(=O)N(Cc3ccccc3Cl)[C@H]2c2ccc(CO)cc2)cc1
- composite z-score [1]: 0.0402
- z-score [2]: -2.74 (inactive)
- z-score [3]: -0.144 (inactive)
- z-score [4]: 0.0387 (inactive)
- z-score [5]: 0.752 (inactive)
- composite z-score [6]: -0.555
- composite z-score [7]: 0.502
- composite z-score [8]: -0.36
- composite z-score [9]: 0.397
- composite z-score [10]: 0.527
- z-score [11]: -1.2 (inactive)
- composite z-score [12]: 0.893
- z-score [13]: 4.53 (inactive)
- z-score [14]: 1.52 (inactive)
- z-score [15]: 1.55 (inactive)
- z-score [16]: 0.473 (inactive)
- z-score [17]: 0.0403
- z-score [18]: 0.898 (inactive)
- z-score [19]: 0.183 (inactive)
- z-score [20]: 1.39

Structure (SMILES): COCCOC(=O)N1C(=O)[C@@]2(c3cc(C#CCCO)ccc31)[C@H](c1ccccc1OCCO)N1[C@H](c3ccccc3)[C@H](c3ccccc3)OC(=O)[C@H]1[C@@H]2C(=O)N1CCCCCCC1
- composite z-score [1]: 0.405
- z-score [2]: -3.64 (inactive)
- z-score [3]: -1.29 (inactive)
- z-score [4]: -1.15 (inactive)
- z-score [5]: 0.481 (inactive)
- composite z-score [6]: 1.31
- composite z-score [7]: 1.45
- composite z-score [8]: 1.22
- composite z-score [9]: 0.34
- composite z-score [10]: 1.97
- z-score [11]: 1.59 (inactive)
- composite z-score [12]: 2.58
- z-score [13]: 2.44 (inactive)
- z-score [14]: 0.0348 (inactive)
- z-score [15]: 0.431 (inactive)
- z-score [16]: 0.951 (inactive)
- z-score [17]: 0.626
- z-score [18]: 0.6 (inactive)
- z-score [19]: 1.29 (inactive)
- z-score [20]: 1.35
